Assay results from PubChem BioAssay AID1159580 (chemical genetic matrix, 2015).
Among all 5,500 compounds or so, about 2,000 (36%) were called active. Roughly 18% stayed inconclusive and do not appear here. Cut-off read from the data, not from the text of the source: active = normalized growth mostly below about 0.91 (no sharp cut-off); inconclusive = no clear call, values can overlap the other calls; inactive = mostly above about 0.92. The list shows a part of the results.

Assay: chemical genetic growth profiling, strain panel (AID 1159580);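 note: tested at 20 µM; growth read once vehicle control cultures reached saturation at 30 °C; 1 = growth at the plate median or of vehicle wells; lower values mean less growth of the strain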
Details: growth OD

Measured: normalized growth

CCC(=O)OCC(=O)C1(OC(=O)CC)C(C)CC2C3CCC4=CC(=O)C=CC4(C)C3(Cl)C(O)CC21C (configuration not stated)
inactive: S. cerevisiae deletion strains, locus YJR043C, strain POL32, active compounds read low 1.03 | S. cerevisiae deletion strains, locus YJR066W, strain TOR1, active compounds read low 0.995 | S. cerevisiae deletion strains, locus YKL009W, strain mrt4, active compounds read low 1 | S. cerevisiae deletion strains, locus YKL068W, active compounds read low 0.989 | S. cerevisiae deletion strains, locus YKL085W, strain MDH1 (second series), active compounds read low 0.997 | S. cerevisiae deletion strains, locus YKL085W, strain MDH1, active compounds read low 0.997 | S. cerevisiae deletion strains, locus YKL160W, strain elf1, active compounds read low 0.964 | S. cerevisiae deletion strains, locus YKR001C, strain vps1, active compounds read low 0.992 | S. cerevisiae deletion strains, locus YKR026C, strain gcn3, active compounds read low 0.983 | S. cerevisiae deletion strains, locus YKR091W, strain srl3, active compounds read low 0.983 | S. cerevisiae deletion strains, locus YLL001W, strain dnm1, active compounds read low 0.927 | S. cerevisiae deletion strains, locus YLL026W, active compounds read low 0.989 | S. cerevisiae deletion strains, locus YLL041C, strain sdh2, active compounds read low 0.977 | S. cerevisiae deletion strains, locus YLR027C, strain aat2, active compounds read low 0.962 | S. cerevisiae deletion strains, locus YLR039C, strain RIC1, active compounds read low 1.02 | S. cerevisiae deletion strains, locus YLR058C, strain SHM2, active compounds read low 1.02 | S. cerevisiae deletion strains, locus YLR102C, strain apc9, active compounds read low 0.994 | S. cerevisiae deletion strains, locus YLR113W, strain HOG1, active compounds read low 1.07 | S. cerevisiae deletion strains, locus YLR221C, strain rsa3, active compounds read low 1.01 | S. cerevisiae deletion strains, locus YLR258W, strain gsy2, active compounds read low 0.993 | S. cerevisiae deletion strains, locus YLR262C, strain YPT6 (second series), active compounds read low 0.915 | S. cerevisiae deletion strains, locus YLR262C, strain YPT6, active compounds read low 1.07 | S. cerevisiae deletion strains, locus YLR268W, strain sec22, active compounds read low 0.985 | S. cerevisiae deletion strains, locus YLR320W, strain mms22, active compounds read low 0.983 | S. cerevisiae deletion strains, locus YLR330W, strain CHS5, active compounds read low 1.02 | S. cerevisiae deletion strains, locus YLR342W, strain FKS1 (second series), active compounds read low 1.05 | S. cerevisiae deletion strains, locus YLR342W, strain FKS1, active compounds read low 0.977 | S. cerevisiae deletion strains, locus YLR357W, strain rsc2, active compounds read low 1.03 | S. cerevisiae deletion strains, locus YLR370C, strain arc18, active compounds read low 0.963 | S. cerevisiae deletion strains, locus YLR371W, strain rom2, active compounds read low 0.992 | S. cerevisiae deletion strains, locus YLR384C, strain iki3, active compounds read low 0.958 | S. cerevisiae deletion strains, locus YLR418C, strain cdc73, active compounds read low 0.984 | S. cerevisiae deletion strains, locus YML016C, strain PPZ1, active compounds read low 1.02 | S. cerevisiae deletion strains, locus YML032C, strain rad52, active compounds read low 0.994 | S. cerevisiae deletion strains, locus YML120C, strain ndi1, active compounds read low 0.958 | S. cerevisiae deletion strains, locus YML124C, strain tub3, active compounds read low 0.985 | S. cerevisiae deletion strains, locus YMR058W, strain fet3, active compounds read low 0.986 | S. cerevisiae deletion strains, locus YMR078C, strain ctf18, active compounds read low 0.992 | S. cerevisiae deletion strains, locus YMR125W, strain sto1, active compounds read low 0.988 | S. cerevisiae deletion strains, locus YMR129W, active compounds read low 0.976 | S. cerevisiae deletion strains, locus YMR205C, strain PFK2, active compounds read low 0.965 | S. cerevisiae deletion strains, locus YMR223W, strain ubp8, active compounds read low 1 | S. cerevisiae deletion strains, locus YMR231W, strain pep5, active compounds read low 0.971 | S. cerevisiae deletion strains, locus YMR307W, strain GAS1, active compounds read low 1.09 | S. cerevisiae deletion strains, locus YNL067W, strain RPL9B, active compounds read low 0.996 | S. cerevisiae deletion strains, locus YNL071W, strain lat1, active compounds read low 0.989 | S. cerevisiae deletion strains, locus YNL183C, strain NPR1, active compounds read low 0.983 | S. cerevisiae deletion strains, locus YNL209W, strain ssb2, active compounds read low 0.997 | S. cerevisiae deletion strains, locus YNL233W, strain BNI4, active compounds read low 1 | S. cerevisiae deletion strains, locus YNL248C, strain rpa49, active compounds read low 0.973 | S. cerevisiae deletion strains, locus YNL250W, strain rad50, active compounds read low 1 | S. cerevisiae deletion strains, locus YNL271C, strain bni1, active compounds read low 0.988 | S. cerevisiae deletion strains, locus YNL298W, strain CLA4, active compounds read low 0.991 | S. cerevisiae deletion strains, locus YNL307C, strain MCK1, active compounds read low 0.981 | S. cerevisiae deletion strains, locus YNL322C, strain KRE1 (second series), active compounds read low 0.971 | S. cerevisiae deletion strains, locus YNR049C, strain mso1, active compounds read low 0.982 | S. cerevisiae deletion strains, locus YNR052C, strain pop2, active compounds read low 0.994 | S. cerevisiae deletion strains, locus YOL012C, strain htz1 1.1 | S. cerevisiae deletion strains, locus YOL147C, strain pex11, active compounds read low 0.986 | S. cerevisiae deletion strains, locus YOR001W, strain rrp6, active compounds read low 0.952 | S. cerevisiae deletion strains, locus YOR061W, strain CKA2, active compounds read low 1.02 | S. cerevisiae deletion strains, locus YOR069W, strain VPS5, active compounds read low 1.01 | S. cerevisiae deletion strains, locus YOR070C, strain gyp1, active compounds read low 0.996 | S. cerevisiae deletion strains, locus YOR080W, strain dia2, active compounds read low 0.954 | S. cerevisiae deletion strains, locus YOR083W, strain WHI5, active compounds read low 0.946 | S. cerevisiae deletion strains, locus YOR106W, strain vam3, active compounds read low 0.931 | S. cerevisiae deletion strains, locus YOR136W, strain idh2, active compounds read low 0.979 | S. cerevisiae deletion strains, locus YOR144C, strain elg1, active compounds read low 0.991 | S. cerevisiae deletion strains, locus YOR184W, strain ser1, active compounds read low 0.986 | S. cerevisiae deletion strains, locus YOR231W, strain MKK1, active compounds read low 1.05 | S. cerevisiae deletion strains, locus YOR265W, strain rbl2, active compounds read low 0.985 | S. cerevisiae deletion strains, locus YOR290C, strain snf2, active compounds read low 1 | S. cerevisiae deletion strains, locus YOR316C, strain cot1, active compounds read low 0.991 | S. cerevisiae deletion strains, locus YPL051W, strain arl3, active compounds read low 0.986 | S. cerevisiae deletion strains, locus YPL055C, strain LGE1, active compounds read low 1.01 | S. cerevisiae deletion strains, locus YPL078C, strain atp4, active compounds read low 0.921 | S. cerevisiae deletion strains, locus YPL106C, strain sse1, active compounds read low 1.06 | S. cerevisiae deletion strains, locus YPL240C, strain hsp82, active compounds read low 0.976 | S. cerevisiae deletion strains, locus YPL241C, strain CIN2, active compounds read low 1.02 | S. cerevisiae deletion strains, locus YPL256C, strain CLN2, active compounds read low 1.05 | S. cerevisiae deletion strains, locus YPR119W, strain clb2, active compounds read low 0.988 | S. cerevisiae deletion strains, locus YPR141C, strain kar3, active compounds read low 0.988 | S. cerevisiae deletion strains, locus YPR163C, strain tif3, active compounds read low 0.995 | S. cerevisiae deletion strains, locus YPR167C, strain met16, active compounds read low 0.993 | S. cerevisiae deletion strains, strain wtn01, active compounds read low 0.977 | S. cerevisiae strains, strain wild type, active compounds read low 1.02
active: S. cerevisiae deletion strains, locus YOR270C, strain vph1, active compounds read low 0.757
